# Assay outcomes from PubChem BioAssay.
# In the library only some 12% were active in any assay of this set; here they are far more common.
# G9a block – inhibitors of human histone lysine methyltransferase G9a. 350,000 tested, 8.8% active. G9a H3K9 monomethylation, AlphaScreen, 2 h. Q96KQ7. Potency, µM (top dose mostly 102 µM), without a hit: top-dose activity, negative = inhibition, usual class: inhibitors; further: on the % scale 0 is the no-effect control and ±100 the full control effect; nearly all actives have a fitted effect of over 75% in size
#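 Step 1: enzyme (final 20 nM) with compound, 15 min RT. Step 2: substrate peptide 500 nM and SAM 20 uM, 2 h RT. Step 3: anti-H3K9me1 antibody and AlphaScreen beads, 10 min, then plate read.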
# JMJD2A Tudor – inhibitors of human JMJD2A Tudor domain. O75164. 390,000 tested, 4.4% active. AlphaScreen JMJD2A-Tudor / H3K4me3 peptide binding. AID 504339. Potency, µM (doses to about 114 µM), inactives show at the top dose activity change, negative = inhibition, actives largely listed as inhibitors; further: on the % scale 0 is the no-effect control and ±100 the full control effect; nearly all actives have a fitted effect of over 50% in size
# Target sequence (O75164 whole entry, looked up, the tested form may be a part): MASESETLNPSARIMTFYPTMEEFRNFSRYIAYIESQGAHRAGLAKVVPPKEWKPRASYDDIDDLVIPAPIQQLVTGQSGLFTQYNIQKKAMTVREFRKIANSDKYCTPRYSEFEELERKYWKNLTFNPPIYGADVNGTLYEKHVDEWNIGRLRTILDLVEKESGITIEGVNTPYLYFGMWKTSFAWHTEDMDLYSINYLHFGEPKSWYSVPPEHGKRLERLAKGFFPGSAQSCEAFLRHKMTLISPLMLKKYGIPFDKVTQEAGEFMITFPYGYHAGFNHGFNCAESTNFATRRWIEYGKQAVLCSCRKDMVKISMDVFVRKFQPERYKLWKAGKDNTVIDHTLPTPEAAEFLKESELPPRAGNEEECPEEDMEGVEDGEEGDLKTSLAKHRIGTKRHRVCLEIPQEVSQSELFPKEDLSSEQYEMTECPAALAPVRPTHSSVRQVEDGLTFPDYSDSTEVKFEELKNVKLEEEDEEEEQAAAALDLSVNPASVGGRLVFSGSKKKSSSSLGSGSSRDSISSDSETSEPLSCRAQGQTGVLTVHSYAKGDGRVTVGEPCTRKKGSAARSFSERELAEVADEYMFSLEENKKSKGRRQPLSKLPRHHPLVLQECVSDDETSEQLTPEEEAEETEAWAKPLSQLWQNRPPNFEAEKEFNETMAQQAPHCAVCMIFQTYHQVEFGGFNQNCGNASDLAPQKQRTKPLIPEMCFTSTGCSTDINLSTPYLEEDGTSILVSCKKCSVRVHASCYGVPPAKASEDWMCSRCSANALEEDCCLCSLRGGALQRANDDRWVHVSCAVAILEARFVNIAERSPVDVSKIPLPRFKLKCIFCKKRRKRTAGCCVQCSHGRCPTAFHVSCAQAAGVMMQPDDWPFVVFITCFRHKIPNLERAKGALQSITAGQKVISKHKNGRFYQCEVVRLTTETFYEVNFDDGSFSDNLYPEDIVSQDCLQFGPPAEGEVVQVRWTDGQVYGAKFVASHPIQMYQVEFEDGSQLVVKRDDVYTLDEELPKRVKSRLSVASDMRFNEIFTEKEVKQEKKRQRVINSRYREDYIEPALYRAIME
# Sfp inh – blocks B. subtilis Sfp PPTase activity; 310,000 tested, 3.5% active; AID 1490; Biochemical Sfp PPTase activity, qHTS; Potency, µM, for inactives: largest response in the series, negative = inhibition, most hits filed as inhibitors;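 further: the enzyme is Sfp with the accession as filed and its product quenches rhodamine fluorescence; 0% = enzyme reaction without inhibitor and -100% = no enzyme wells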
#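 Sfp 15 nM + cpd, 15 min RT; start w/ rhodamine-CoA 5 uM, BHQ-2-YbbR 12.5 uM (final); 50 mM Hepes pH 7.6, 10 mM MgCl2, 0.01% NP-40, 0.01% BSA; read 525/598 nm at 0 and 30 min.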
# BAZ2B block – inhibitors of human BAZ2B bromodomain; Q9UIF8; Potency, µM (doses to about 114 µM), for inactives: at the top dose activity change, negative = inhibition, most hits filed as inhibitors; 360,000 tested, 4.4% active; AlphaScreen BAZ2B-H3K14Ac peptide displacement; AID 504333; further: on the % scale 0 is the no-effect control and ±100 the full control effect; nearly all actives have a fitted effect of over 60% in size
#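 Complex of BAZ2B and biotin-H3K14Ac (50 nM apiece) forms over 30 min at RT, then faces library compounds up to 110 uM for another 30 min; AlphaScreen beads added, 20 min dark incubation, luminescence read.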
# HP1b chromo inh – inhibitors of HP1-beta chromodomain binding to methylated histone tails | P83916 | AlphaScreen HP1-beta / biotin-H3K9me3 peptide binding | Potency, µM (series often up to 114 µM), for the others: at the top dose activity change, negative = inhibition, usual class: inhibitors | 390,000 tested, 0.56% active; further: nearly all actives have a fitted effect of over 70% in size
#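 HP1-beta protein (50 nM final) preincubated 30 min at room temperature with biotinylated H3(1-18)K9me3 peptide (50 nM) in PBS pH 7.4, 0.01% Tween-20, then compound added for 30 min. AlphaScreen streptavidin donor/nickel chelate acceptor beads (10 ug/mL final), 30 min dark, luminescence read.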
# * marks the source's active call; other numbers are inactive results; ? = inconclusive; nt = no result shown; ! = not confirmed by another sample; [ ] = remark or other dose. The call rests on the fitted dose curve; in most records, active means well fitted curve in the direction sought with a large enough effect; inconclusive means small, poorly fitted or top-dose-only effect, or another doubt; inactive means no such curve, though single readings can be large; an effect the other way counts as inactive or inconclusive. Potency means the concentration at half of the fitted maximal effect.
SMILES,G9a block,JMJD2A Tudor,Sfp inh,BAZ2B block,HP1b chromo inh
CCCCCOc1ccc(CSc2n[nH]c(C)n2)cc1,nt,?,-29.8%,4.5%,-11.1%
O=S(=O)(Nc1ccc2c(c1)OCCO2)c1c(F)cccc1F,39.8µM*,-12.2%,-4.2%,-8.2%,19.3%
CN(C)c1ccc(NC(=O)C[n+]2ccccc2)cc1,50.1µM*,?,5.9%,-26.3%,-4.9%
OCCNCCCCOc1ccc(F)cc1,9.2%[59 µM],-13.8%,2.5%,3.3%,13.5%
COc1ccc(/C(N)=N/OC(=O)c2ccc([N+](=O)[O-])c(C)c2)cc1OC,-39.2%[59 µM],-13.7%,4.4%,-20.7%,45.0%
COc1ccc2c(c1)CC/C(=C\c1ccc(C)o1)C2=O,50.1µM*,?,44.7µM*,44.7µM*,?
Cc1ccc(S(=O)(=O)N(C)c2ccc(OC(=O)CN3C(=O)NC(C)(c4ccccc4)C3=O)cc2)cc1C (centres undefined),nt,-20.5%,nt,nt,40.6%
O=C(COC(=O)C1CCN(c2ccc(C(F)(F)F)cn2)CC1)Nc1ccc(F)cc1[N+](=O)[O-],11.2µM*,?,nt,?,?
CCCN1C(=O)/C(=C\C=C2\N(CC)c3ccccc3C2(C)C)SC1=S,nt,8.91µM*,-24.4%,3.55µM*,?
COc1ccc(C(C)=O)cc1Cn1nnc(-c2ccccc2Br)n1,4.2%,-6.2%,8.1%,56.2µM*,28.2%
Clc1ccc(-c2nc3ccccn3c2CN2CCCCC2)cc1,-26.8%,-15.7%,8.6%,-32.3%,11.6%
COc1cc(/C=N/Nc2nncn2/N=C/c2ccc(O)c(OC)c2)ccc1O,-14.7%,-22.2%,?,-9.2%,33.2%
COc1ccc(S(=O)(=O)C(C#N)c2nc3ccccc3nc2N2CCCC(C)C2)cc1 (centres undefined),?,?,5.0%,44.7µM*,?
O=[N+]([O-])c1ccc(NC(=S)N2CCc3ccccc32)cc1,35.5µM*,?,-1.3%,?,-15.5%
Cc1cc(C)c[n+](C[n+]2cc(C)cc(C)c2)c1,4.1%,-4.2%,6.8%,-4.7%,3.3%
O=C(NN=C1CCN(Cc2ccccc2)CC1)c1ccccc1,34.2%[59 µM],7.94µM*,3.9%,-7.2%,-17.3%
NS(=O)(=O)c1ccc(N/N=C/c2ccccc2C(=O)O)c([N+](=O)[O-])c1,-31.3%,-15.5%,-1.9%,9.6%,-10.1%
Cc1ccc(SCCC(=O)OC(C(=O)NC(N)=O)C(C)C)cc1 (centres undefined),?,11.2µM*,-14.9%,1.9%,-13.4%
COc1ccc(Nc2nc(-c3cccc(Cl)c3)c3c(n2)-c2ccccc2OC3)cc1,-6.6%[59 µM],5.6%,nt,7.1%,34.0%
Cc1ccc(S(=O)(=O)Oc2ccc(/C=C3/C(=N)N4C(=NC3=O)SN=C4S(C)(=O)=O)cc2)cc1,nt,?,-12.5%,?,-6.9%[57 µM]
NCCCNCCCCNCCCN,12.6µM*!,-19.7%,?,nt,13.0%
Cc1ccccc1Nc1nc(N)nc(CSc2nnnn2C)n1,4.4%,?,14.6%,56.2µM*,21.3%
COc1ccccc1C(=O)N/C(=C/c1ccccc1)C(=O)Nc1ccc(C(=O)O)cc1,19.9%,-10.4%,3.2%,5.9%,18.1%
COc1cccc(/C=C2/SC(=O)N(CC(=O)N3CCc4ccccc4C3)C2=O)c1OCC(=O)O,-35.2%[59 µM],-5.1%,56.2µM*,1.1%,41.7%
CCN(CC)c1ccc(NC(=O)c2sc3ccccc3c2Cl)cc1,5.01µM*,11.2µM*,nt,11.2µM*,?
SMILES,G9a block,JMJD2A Tudor,Sfp inh,BAZ2B block,HP1b chromo inh
Cc1cc(C)cc(NC(=O)CSc2nc(CSc3ccc(Cl)cc3)cc(=O)[nH]2)c1,nt,-9.5%,-25.3%,-1.2%,11.2%
Cc1ccc2nc(C(=O)O)c(C(=O)O)nc2c1,35.5µM*,39.8µM*,-4.6%,?,-13.1%
COc1ccccc1/C=C(\C#N)C(=O)Nc1ccc(S(N)(=O)=O)cc1,-31.6%,-4.2%,-5.4%,-7.7%,23.3%
COc1cc(-c2cc(C(=O)Nc3ccccc3N3CCOCC3)c3ccccc3n2)cc(OC)c1OC,0.5%,-23.8%,9.0%,-16.3%,31.4%
Cc1ccn2c(-c3n[nH]c(=S)n3C)c(C)nc2c1,8.91µM*,8.91µM*,?,-0.1%,?
Cn1nnnc1SCCNCc1ccccc1OCc1ccccc1,-8.0%,-26.4%,14.2%,4.7%,37.2%
NNC(=O)C(=O)/C=C1\NC2(CCCC2)Cc2ccccc21,-6.9%[59 µM],-34.5%,5.5%,?,7.2%
C=CCn1c(-c2cccn(Cc3ccc(Cl)cc3)c2=O)n[nH]c1=S,4.47µM*,10µM*,6.9%,-9.2%,1.3%
CCn1cc(CN2CCC(n3nccc3NC(=O)Cc3ccccc3)CC2)cn1,-2.3%,1.5%,12.2%,-20.2%,9.3%
C#CCSC1=C(C#N)C(c2cccs2)C(C(=O)OCC)=C(C)N1 (centres undefined),0.8%[12.7 µM],-8.6%,28.2µM*,18.5%,38.4%
COc1ccc(N2CCN(CC(O)COc3ccc(C(C)(C)C)cc3)CC2)cc1 (centres undefined),?,79.4µM*,nt,?,-1.4%
CCN(C(=O)COc1ncnc2sccc12)c1ccccc1,-20.4%,-1.1%[57.1 µM],2.0%,-11.4%,31.4%
CCS(=O)(=O)c1ncc(Cl)c(C(=O)Nc2ccc(S(=O)(=O)N3CCCC(C)C3)cc2)n1 (centres undefined),79.4µM*,?,?,-24.2%[57.1 µM],-5.0%[57 µM]
CSc1ccc(CNC(=O)CCc2c(C)nn(-c3ccc(N4CCCC4)nn3)c2C)cc1,6.0%[59 µM],-26.7%,nt,56.2µM*,-12.4%
CCNC(=S)N/N=C(\C)c1ccc2c(c1)OCCO2,16.7%[59 µM],-34.4%,26.3%,?,-20.2%
CC(=O)N1CC(C)Oc2ccc(S(=O)(=O)NC(CC(=O)O)c3ccc(C)cc3C)cc21 (centres undefined),79.4µM*,1.6%,18.3%,-2.0%,22.5%[57 µM]
Cn1ncc(C#N)c1/N=C/N(Cc1ccccc1)Cc1ccccc1,19.1%[59 µM],55.1%,-2.3%,21.5%,96.7%
O=C(Nc1ccccc1C(F)(F)F)c1ncn[nH]1,nt,7.94µM*,?,14.1µM*,25.1%
CCOc1ccccc1NC1=NCC(=O)N1Cc1ccc(F)cc1,50.1µM*,-14.6%,4.0%,?,13.2%
Cc1cccc(OCCNC(=O)c2ncn[nH]2)c1,14.5%[59 µM],-14.7%,-4.6%,8.7%,36.6%
CC(=O)N(CCC(Cc1ccccc1)c1ccc2c(c1)OCO2)Cc1ccccc1F (centres undefined),21.8%,-7.8%,70.8µM*,-3.3%,40.6%
CC(C)NC(=O)Nc1cccs1,14.1µM*,-14.4%,79.4µM*,-2.5%,28.1%
CC(CNc1ccccc1O)C(=O)O (centres undefined),15.8µM*,3.16µM*,50.1µM*,50.1µM*,50.1µM*
CC(C)CO/N=C1/C[C@@H](O)[C@@H](O)[C@@H]2[C@H]3C(=O)N(c4ccc(F)cc4F)C(=O)[C@@H]3CC[C@@H]12,nt,nt,12.9%,nt,nt
COc1ccc(Cl)cc1NC(=O)Cn1c(=O)n(Cc2ccc(F)cc2)c(=O)c2cccnc21,2.2%[59 µM],-6.5%,nt,-1.0%,18.6%
